# Assay results from PubChem BioAssay (NCI).
# About 83,000 compounds went through this panel and 20% of them were active in at least one assay; those are over-represented in the sample as a whole.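 Treatment: one concentration, 48 hours, 96-well format. Scoring: percent growth, with anything below 10 considered active.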 A number with no mark means an inactive call. The source made the active and inactive calls.
# Columns and labels:
# Test in all cases: NCI-60 one-dose screen, 48 h (100 = growth as untreated, 0 = no growth, -100 = all killed)
# Conditions in all cases: 10 µM unless noted
# SR leukemia = test system: SR leukemia
# OVCAR-8 ovarian = test system: OVCAR-8 ovarian
# OVCAR-5 ovarian = test system: OVCAR-5 ovarian
# OVCAR-4 ovarian = test system: OVCAR-4 ovarian
# IGROV1 ovarian = test system: IGROV1 ovarian
# OVCAR-3 ovarian = test system: OVCAR-3 ovarian
# HS 578T breast = test system: HS 578T breast
# NCI/ADR-RES ovarian = test system: NCI/ADR-RES ovarian
# RPMI-8226 leukemia = test system: RPMI-8226 leukemia
# SK-OV-3 ovarian = test system: SK-OV-3 ovarian
Compound,growth (SR leukemia),growth (OVCAR-8 ovarian),growth (OVCAR-5 ovarian) [%],growth (OVCAR-4 ovarian),growth (IGROV1 ovarian) [%],growth (OVCAR-3 ovarian),growth (HS 578T breast),growth (NCI/ADR-RES ovarian),growth (RPMI-8226 leukemia),growth (SK-OV-3 ovarian)
N=C(N)c1ccc(-c2ccc(-c3ccc(Cl)cc3Cl)o2)nc1,1.87% (active),1.36% (active),77.2,22.6%,25.4,-3.34% (active),-15.2% (active),71.6%,,
Cc1ccc(/C=C(\C#N)n2nnc3cc(Cl)c(Cl)cc32)cc1,17.3%,14.8%,13.3,29.3%,12.2,-35.2% (active),11.7%,-25.5% (active),,
Cl.Fc1c[c-]c(-c2ccccn2)c(F)c1.[Pt].c1ccc(P(c2ccccc2)C([PH+](c2ccccc2)c2ccccc2)[PH+](c2ccccc2)c2ccccc2)cc1,23.3%,16.3%,22,17.2%,19.1,11%,12%,84.2%,,
Nc1nc(Nc2ccc(Cl)cc2)nn1S(=O)(=O)c1ccc(-c2ccc(F)cc2)cc1,85.5%,83.8%,85.7,89.4%,76.2,92.1%,79.6%,83.3%,,
Cc1cc(N(CCCNc2ccnc3cc(Cl)ccc23)Cc2ccccn2)nc(N2CCOCC2)n1,,81.7%,95.8,82.3%,82.2,97.6%,80.9%,88.6%,85.2%,88.5%
COc1ccc(/C=C(\C#N)n2nnc3cc(F)c(F)cc32)c(OC)c1OC,,67.6%,98,60.6%,68.8,58.2%,66.2%,72.7%,41.6%,88.6%
O=C(C[C@@]1(O)C(=O)Nc2c(Cl)ccc(Cl)c21)c1ccc(C2CC2)cc1,,29.7%,33.4,54.3%,22.9,-11.9% (active),7.19% (active),5.4% (active),23.4%,38.6%
Nc1ccc(S(=O)(=O)Nc2ccsc2-c2nc(-c3ccccc3)no2)cc1,,59.7%,87.5,81.9%,64.7,36.8%,56.4%,54.6%,65.8%,62.3%
Cn1c(NCCc2ccc(O)c(O)c2)nc2c1c(=O)n(Cc1ccc(Cl)cc1)c(=O)n2C,,87.6%,94.9,59.8%,61.9,62.6%,77%,88.5%,37.9%,82.3%
Oc1ccccc1-c1nc2ccccn2c1NCCN1CCOCC1,,100%,91.6,92.2%,103,97.3%,89.5%,104%,93.2%,76.5%
CS(=O)(=O)c1ccc(N/N=C/c2c(-c3ccc(S(C)(=O)=O)cc3)[nH]c3ccc(F)cc23)cc1,,26.1%,75.1,40.2%,35.4,41.7%,5.71% (active),91.5%,-41.7% (active),54.6%
C=C(C)[C@@H]1CC[C@]2(CN)CC[C@]3(C)[C@H](CC[C@@H]4[C@@]5(C)CCC(N)[C@@](C)(CO)[C@@H]5CC[C@]43C)[C@@H]12 (some centres not stated),,-72.9% (active),48.5,-4.67% (active),67,-75.9% (active),-37.1% (active),76.2%,-51.8% (active),-80.5% (active)
CS(=O)(=O)c1ccc(-c2[nH]c3ccc(F)cc3c2/C=N/O)cc1,,90.3%,91.4,97.1%,89.9,99.8%,92.2%,107%,90.4%,69.8%
O=S(=O)(NCCNc1cc(-c2c(-c3cccc(O)c3)nc3sccn23)ccn1)c1ccc(Cl)cc1,,51.1%,107,40.4%,54.1,64.2%,63.9%,87.6%,41.1%,75.1%
